Where “and” joins values, the source holds several entries; their conditions need not be identical. Identical values can stand only once. A structure can be active in one record and inactive in another. Calls of active or inactive are those of the source. The calls were made as follows: active = hit-call score of the fitted dose curve at least 0.9, where 1 is the maximum; inactive = score below 0.9.
Assay: CCTE_Mundy_HCI_Cortical_Synap_Neur_Matur_NeuriteLength: CCTE's Synaptogenesis and Neurite Maturation Assay in rat cortical cells for Neurite Length, Mundy Lab (AID 2284214)
Experimental: CCTE_Mundy_HCI_Cortical_Synap&Neurite_Matur is a multiplexed, cell-based-readout assay that uses rat primary cortical cells with measurements taken at 288.33 hours after chemical dosing in a microplate: 96-well plate.CCTE_Mundy_HCI_Cortical_Synap_Neur_Matur_NeuriteLength is one of eight components of the CCTE_Mundy_HCI_Cortical_Synap&Neurite_Matur assay. It measures synaptogenesis and neurite maturation related to neurite length using High Content Imaging of fluorescently labelled markers.[…] Using a type of morphology reporter, loss -of-signal activity can be used to understand developmental effects.
Cells are plated onto 96 well plates and allowed 2 hr for attachment to the substrate. At days in vitro (DIV) 5, Cytosine Arabinoside (AraC) is added to arrest glial cell growth. Chemicals are dosed and a media change is performed at DIV 7 of differentiation and is continued through DIV 12 when the experiment is terminated. Cells are fixed with […] and Hoechst Dye. Cells are stained using Millipore Mouse anti-MAP2MAB3418 (1:800) and Millipore Rabbit anti-Synaptophysinsc-1750 (1:250) primary antibodies and Alexa Fluor-488 goat anti-mouse and AlexaFluor-546 goat anti-rabbit secondary antibodies to label neuronal cell nuclei, synapses and neurites. A Cellomics ArrayScan VTi HCS Reader is used for automated image acquisition and analysis of neurite outgrowth.

| SMILES | outcome | AC50 |
| --- | --- | --- |
| CCOC(=O)CC(SP(=S)(OC)OC)C(=O)OCC (stereo not drawn) | inactive | 61.9 µM (active) |
| N#Cc1nn(-c2c(Cl)cc(C(F)(F)F)cc2Cl)c(N)c1S(=O)C(F)(F)F (stereo not drawn) | inactive | – |
| Cc1ccc(-c2c(Cl)nc(C#N)n2S(=O)(=O)N(C)C)cc1 | – | 85.7 µM (active) |
| C=CC1(C)OC(=O)N(c2cc(Cl)cc(Cl)c2)C1=O (stereo not drawn) | inactive | – |
| CN(C)C(=S)SSC(=S)N(C)C | – | 0.0549 µM (active) |
| C=CCC1=C(C)[C@@H](OC(=O)[C@@H]2[C@@H](C=C(C)C)C2(C)C)CC1=O | – | 23.9 µM (active) |
| CO/C=C(/C(=O)OC)c1ccccc1Oc1cc(Oc2ccccc2C#N)ncn1 | – | 3.56 µM (active) |
| CCOc1cc(Oc2ccc(C(F)(F)F)cc2Cl)ccc1[N+](=O)[O-] | – | 16.1 µM (active) |
| CCCCC(CC)COC(=O)c1ccccc1C(=O)OCC(CC)CCCC (stereo not drawn) | – | 3.85 µM (active) and 4.26 µM (active) |
| CNC(=O)ON=CC(C)(C)SC | inactive | – |
| CCCCOC(=O)c1ccccc1C(=O)OCCCC | – | 64.7 µM (active) |
| COP(N)(=O)SC (stereo not drawn) | inactive | – |
| C=CCC1=C(C)C(OC(=O)C2C(C=C(C)C)C2(C)C)CC1=O (stereo not drawn) | inactive | – |
| CCCCNC(=O)n1c(NC(=O)OC)nc2ccccc21 | – | 15 µM (active) |
| COP(=S)(OC)Oc1nc(Cl)c(Cl)cc1Cl | – | 25.9 µM (active) |
| COC(=O)N(OC)c1ccccc1COc1ccn(-c2ccc(Cl)cc2)n1 | – | 0.0838 µM (active) |
| CC(C)(C)c1ccc(CSc2cnn(C(C)(C)C)c(=O)c2Cl)cc1 | – | 0.000626 µM (active) |

Source: PubChem BioAssay (EPA / NIEHS)
